Hits are enriched below; roughly 4.3% of the tested compounds scored in any of these assays.
GRIN3A LBD mod: NR3A (human) ligand-binding domain modulation; NR3A LBD differential scanning fluorimetry, Tm shift; 0% = protein alone, 100% = glycine-bound protein; Tm shift relative to glycine control, % at 25 µM; 2.5% of 340,000 active; AID 1259313;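 active = melting temperature shift of at least 10% of the positive control shift, at one fixed dose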
rCAG RNA binder: molecules binding r(CAG) RNA repeats | r(CAG) RNA repeat, TO-PRO-1 dye displacement fluorescence | inhibition, % at 3 µM | 1.3% of 370,000 active;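 active = inhibition above the plate cutoff, the mean of all test compounds on that plate plus 3 SD, cut at about 35% in these data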;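 note: higher means more dye released from RNA so lower well fluorescence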
NadD block: blocks S. aureus nicotinate mononucleotide adenylyltransferase. purified NadD enzyme, colorimetric absorbance read-out. inhibition, % at 20 µM. 0.78% of 360,000 active; in the data active = inhibition above about 26%
FAS-TE inh: FAS thioesterase (human) inhibition; P49327; inhibition, % at 15 µM; recombinant FAS-TE, OMFH fluorogenic substrate, fluorescence endpoint; 0.67% of 360,000 active; AID 602261;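 active = compounds whose normalised, plate-corrected inhibition of enzyme fluorescence in the single-dose primary screen is 50% or more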
FAS-TE conf: FAS thioesterase (human) inhibition, confirmation; 45% of 2,300 active; shares compounds with FAS-TE inh; recombinant FAS-TE, OMFH fluorogenic substrate, fluorescence; inhibition, % at 15 µM; AID 624325;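 active = compounds inhibiting the enzyme by at least 50% at 15 µM in any one of the replicates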
A number is an active result; 0 = inactive; - = no result shown.

SMILES | GRIN3A LBD mod | rCAG RNA binder | NadD block | FAS-TE inh | FAS-TE conf
Cc1coc(NC(=O)CSc2nc(-c3ccncc3)cc(C(F)(F)F)c2C#N)n1 | 0 | 0 | 0 | 55 | 37
O=C(COC(=O)c1cc([N+](=O)[O-])ccc1NCCO)Nc1ccc2c(c1)OCO2 | 0 | 0 | 0 | 77 | 51
Cc1ccccc1NC(=O)CSc1[nH]c(=O)cc(C)c1C#N | 0 | 0 | 0 | 0 | -
O=C(CC(=O)c1ccccc1)Nc1cc([N+](=O)[O-])ccc1Cl | 0 | 0 | 0 | 0 | -
O=C(Nc1ccccc1)c1c(F)c(F)c(F)c(F)c1F | 0 | 0 | 0 | 0 | -
CC(C)(C)N1C(=O)[C@H]2[C@@H](c3ccc(Br)cc3)N3C(=O)N(c4cccc(F)c4)C(=O)[C@@]3(Cc3ccccc3)[C@H]2C1=O | 0 | 0 | 0 | 92 | 36
COC(=O)[C@]12C[C@H](CC(=O)NCc3ccc(OC)c(OC)c3)C(=O)N(Cc3cccc4ccccc34)C1=C[C@H](C1CCCC1)O[C@@H]2C | - | 0 | - | - | -
Cc1ccc(SCc2cc(=O)[nH]c(/N=C(\N)Nc3cccc4ccccc34)n2)cc1 | 0 | 0 | 0 | 58 | 0
COC(=O)c1ccccc1NC(=S)N(Cc1ccc2c(c1)OCO2)Cc1cc2cc(OC)ccc2[nH]c1=O | 0 | 0 | 0 | 67.8 | 0
Cc1ccc(S(=O)(=O)N2[C@H](C(C)C)[C@H]3[C@H]4C(=O)N(c5ccccc5)C(=O)[C@H]4CC(=O)[C@H]3[C@@H]2c2ccccc2)cc1 | - | 0 | 0 | 68 | 0
CC(=O)CC1c2cc(F)ccc2C=C(c2ccsc2)N1c1ccc(C#CC2(O)CCCCC2)cc1 (stereo unspecified) | - | 0 | 0 | 0 | -
Cc1c(C(=O)Nc2cccc(Cl)c2)oc2ccc(S(=O)(=O)N3CCC4(CC3)OCCO4)cc12 | 0 | - | 0 | 66 | 0
CC(C)(C)N1C(=O)[C@H]2[C@@H](c3ccc(Br)cc3)N3C(=O)N(c4ccc(Br)cc4)C(=O)[C@@]3(Cc3ccccc3)[C@H]2C1=O | 0 | - | 0 | 91 | 51
N#Cc1ccc(Oc2ccc(-c3nc4ccccc4nc3-c3ccccc3)cc2)cc1C#N | 0 | 0 | 0 | 70 | 0
CC[C@@H](C)[C@H](NC(=O)OC(C)(C)C)c1nnc(S(=O)(=O)Cc2cc(C)ccc2C)o1 | 0 | 0 | 0 | 73 | 79
O=[N+]([O-])c1ccc(S(=O)(=O)NN=Cc2ccc3c(c2)OCO3)cc1 | 0 | 0 | 0 | 64.4 | 72.3
O=C(c1cc2cc([N+](=O)[O-])ccc2oc1=O)N1CCN(C2CCCCC2)CC1 | 0 | 0 | 0 | 61 | 47
CC(C)C[C@H]1C(=O)N2CCC[C@H]2[C@]2(O)O[C@](NC(=O)[C@@H]3C=C4c5cccc6[nH]c(Br)c(c56)CC4N(C)C3)(C(C)C)C(=O)N12 (stereo partly specified) | 0 | 0 | 0 | 76 | 0
O=C(/C=C/c1ccc(Cl)cc1)NC(=S)Nc1ccc(C(=O)O)cc1 | 0 | 0 | 0 | 0 | -
COc1ccc(-n2c(SCC(=O)Nc3ccc4c(c3)OCO4)nc3sc4c(c3c2=O)CCCC4)cc1 | - | 0 | - | - | -
O=C(CCCC(=O)Nc1cccc(Br)c1)N/N=C/c1cc([N+](=O)[O-])ccc1O | 0 | 0 | 0 | 54.5 | 71.9
O=C(CC12CC3CC(CC(C3)C1)C2)NCC(=O)OCc1cc(=O)oc2ccc3ccccc3c12 | 0 | 0 | 0 | 55 | 0
O=C(c1cccc(S(=O)(=O)N2CCCC2)c1)c1cccc(S(=O)(=O)N2CCCC2)c1 | 0 | 0 | 0 | 54 | 48
O=C(N[C@H]1C[C@@H]2O[C@@H](CO)CC[C@@H]2O[C@@H]1CCc1ccc(-c2cccnc2)cc1)c1cccc(F)c1 | - | 0 | - | - | -
Cn1c(=O)c(NCCO)c2c3c(cccc31)C(=O)c1ccccc1-2 | 0 | 0 | 0 | 0 | -
SMILES | GRIN3A LBD mod | rCAG RNA binder | NadD block | FAS-TE inh | FAS-TE conf
COCc1cc(C)nc(SCC[N+](C)(C)CC(=O)Nc2ccccc2)c1C#N | 0 | 0 | 0 | 53 | 63
O=C(COC(=O)c1cc([N+](=O)[O-])ccc1NCCO)Nc1cccc(S(=O)(=O)N2CCCC2)c1 | 0 | 0 | 0 | 70 | 69
CCCCCCCCN1CCS(=O)(=O)N(Cc2ccc(Cl)cc2)C(C(=O)OC)C1 (stereo unspecified) | - | 0 | - | - | -
Cc1ccccc1NC(=O)C1CCCN1S(=O)(=O)c1cccnc1 (stereo unspecified) | - | 0 | - | - | -
CCOC(=O)[C@]12CCCC3=C1N(CCC3)C(=O)[C@@H](CC(=O)NCCCN1CCCC1=O)C2 | - | 0 | - | - | -
COc1cccc(C(=O)N[C@H](C(=O)N2CCC[C@H]2C(=O)NC2CCCC2)C2CCCCC2)c1 | - | 0 | - | - | -
COc1cc(/C=C/C(=O)Nc2ccc(N3CCCCC3)c(S(=O)(=O)Nc3ccccc3Cl)c2)cc(OC)c1OC | 0 | 0 | 0 | 58 | 0
CC(=O)c1ccc(NC(=O)c2ccc(S(=O)(=O)N3CCCC3)cc2)cc1 | 0 | 0 | 0 | 0 | -
Cc1cc(C)cc(NC(=O)CCNC(=O)c2ccc([N+](=O)[O-])cc2)c1 | 0 | 0 | 0 | 69 | 0
Clc1ccc(CSc2nnc(-c3cccs3)o2)cc1Cl | - | 0 | - | - | -
CC(=O)OCCCNc1cc(Sc2nc3ccccc3s2)c2nonc2c1[N+](=O)[O-] | 0 | - | 0 | 82 | 67
COc1ccc(S(=O)(=O)c2cnc3ccc(OC)cc3c2N2CCC3(CC2)OCCO3)cc1 | 0 | 0 | 0 | 72 | 60
COc1ccc(C(=O)NCC2CCN(C(=O)C(=O)c3cccs3)CC2)c(OC)c1 | - | 0 | - | - | -
COc1ccc2cc3c(N)nn(C(=O)c4ccccc4[N+](=O)[O-])c3nc2c1 | 0 | 0 | 0 | 0 | -
O=c1cc(-c2ccccc2)oc2ccc3ccccc3c12 | - | 0 | 0 | 0 | -
C[C@H](O)[C@@H]1C(=O)N2CCc3c([nH]c4c(-c5ccc6c(c5)OCO6)cccc34)[C@@H]2C[C@@H]1N(C)C(=O)NC1CCCCC1 | - | 0 | - | - | -
Cc1ccc(S(=O)(=O)N2C[C@H]3C(=O)C[C@@H]4C(=O)N(c5ccccc5)C(=O)[C@@H]4[C@@H]3C[C@@H]2c2ccccc2)cc1 | - | 0 | 0 | 75 | 0
CCn1c(SCC(=O)Nc2ccccc2-c2ccccc2)nnc1-c1ccc(C)cc1 | - | 0 | - | - | -
